Measurements: PubChem BioAssay AID1310 (The Scripps Research Institute Molecular Screening Center, 2008)
Some of the results follow. Calls of active or inactive are those of the source.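 The calls were made as follows: active = inhibition above the mean of solvent-only control wells plus 3 SD, set per campaign (cut at about 25% in these data); inactive = the rest.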

assay: blockers of IL-6 STAT3 transcription – U3A cells, luciferase, luminescence, triplicate, counter-screen for STAT1 inhibitor project (AID 1310); conditions: IL-6 STAT3 luciferase reporter, at 5.7 µM, hits give high values, cells lacking STAT1;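 also: 0% = IL-6 plus DMSO and 100% = IL-6 plus nifuroxazide control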

Row | SMILES | inhibition
1 | C[C@@H]1C[C@@H]2O[C@H]2/C=C\C=C\C(=O)Cc2c(Cl)c(O)cc(O)c2C(=O)O1 | 70% (active)
2 | COc1ccc(C(=O)Nc2ccccc2C(=O)N/N=C/c2ccccc2OC)cc1 | -7.2% (inactive)
3 | NS(=O)(=O)c1cccc(NC(=O)CSc2nc3ccccc3n2-c2ccccc2)c1 | -2.95% (inactive)
4 | CCOC(=O)C(=CNc1cccc(C)n1)C(=O)OCC | 9.3% (inactive)
5 | O=C(CCl)N(Cc1cccc([N+](=O)[O-])c1)c1cccc(Cl)c1 | 47% (active)
6 | COc1ccc(C2CC(c3cccs3)=NN2c2nc(C)c(C(C)=O)s2)cc1OC (stereo not given) | 13.4% (inactive)
7 | CCOC(=O)N1CCN(C(=O)CSc2nnc(-c3c[nH]c4ccccc34)n2CCOC)CC1 | -4.2% (inactive)
8 | CCOC(=O)N1CCN(C(=O)C2CCN(c3ncnc4c3sc3cccc(F)c34)CC2)CC1 | 4.65% (inactive)
9 | COC(=O)C1=CN(Cc2ccc(OC)c(OC)c2)C=C(C(=O)OC)C1c1cccs1 | -3.35% (inactive)
10 | Cc1ccc(C2=Nc3c(ccc4ccccc34)C(c3ccncc3)=NN2)cc1 | -38.9% (inactive)
